# Test results as given in the supplement of paper PMC6897291.
# Tested on: RIVA
# Assay: growth inhibition by drug plus 177Lu-lilotomab satetraxetan (1 - RLU/untreated control) (fraction); higher = stronger inhibition
# Settings: 177Lu-lilotomab satetraxetan 0.5 ug/ml
# Protocol: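 RIVA (RI-1) ABC-DLBCL cells were pretreated or not for 18 h with 0.5 ug/ml 177Lu-lilotomab satetraxetan (600 MBq/mg), washed and seeded (3000 cells/well) on 384-well plates pre-printed with the Selleck Cambridge Cancer Compound library. Viability was read by RealTime-Glo luminescence on days 3-6 after seeding. Effect = 1 - RLU/mean RLU of the 48 untreated no-drug control wells per plate; Bliss score = (M-E)/(1-Fa).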
SMILES,"growth inhibition by drug plus 177Lu-lilotomab satetraxetan (10 nM, time (day): 3)","growth inhibition by drug plus 177Lu-lilotomab satetraxetan (10 nM, time (day): 4)","growth inhibition by drug plus 177Lu-lilotomab satetraxetan (10 nM, time (day): 5)","growth inhibition by drug plus 177Lu-lilotomab satetraxetan (10 nM, time (day): 6)","growth inhibition by drug plus 177Lu-lilotomab satetraxetan (100 nM, time (day): 3)","growth inhibition by drug plus 177Lu-lilotomab satetraxetan (100 nM, time (day): 4)","growth inhibition by drug plus 177Lu-lilotomab satetraxetan (100 nM, time (day): 5)","growth inhibition by drug plus 177Lu-lilotomab satetraxetan (100 nM, time (day): 6)"
CCN(CC)CCCCNc1ncc2cc(-c3cc(OC)cc(OC)c3)c(NC(=O)NC(C)(C)C)nc2n1,0.539,0.564,0.587,0.597,0.393,0.447,0.445,0.439
CN1CCC(CNc2ccc3ncc(-c4cccc(OC(F)(F)F)c4)n3n2)CC1 [SGI-1776 free base],0.428,0.539,0.541,0.561,0.302,0.441,0.445,0.462
c1ccc2c(CCNc3ccc(Nc4ccncc4)cc3)c[nH]c2c1,0.249,0.475,0.497,0.5,0.12,0.259,0.278,0.294
COc1cc(C(=O)NC(=S)Nc2cccc(NC(=O)c3ccccc3)c2)cc(OC)c1OC,0.491,0.568,0.58,0.595,0.562,0.589,0.588,0.568
CC1(COc2ccc3c(c2)ncn3-c2ccc3cccc(N4CCC(N)CC4)c3n2)COC1,0.618,0.628,0.633,0.631,0.449,0.485,0.466,0.463
